Assay outcomes: PubChem BioAssay, several laboratories
MEKK2 mut-MEK5 – MEK5 binding signal on mutant MEKK2 PB1, primary screen, biochemical, multiplex bead flow cytometry, Alexa488-MEK5; AID 1530, 2009; Alexa488-MEK5 binding to MEKK2 mutant; percent response, % at 10 µM; 290,000 compounds, 0.35% hits; in the data active = percent response above about 24%, passing the limit was not always enough
MEKK3 PB1 HTS – modulators of MEKK3-MEK5 PB1 binding, primary screen, biochemical, wildtype MEKK3, multiplex bead flow cytometry, Alexa488-MEK5; 290,000 compounds, 1.4% hits; binding response (% of control), % at 10 µM; bead-based flow cytometry, Alexa488-MEK5 binding to MEKK3; actives lie on both sides; 0 = blocked by unlabeled MEK5, 100 = vehicle; Mitogen-activated protein kinase kinase kinase 3 (Homo sapiens), Q99759;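 active = binding response more than 3 SD above or below the average of its plate-row segment, actives on both sides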;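 note: Alexa488 bead fluorescence after subtracting the streptavidin-only scavenger bead signal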
Target sequence (Q99759 whole entry, looked up): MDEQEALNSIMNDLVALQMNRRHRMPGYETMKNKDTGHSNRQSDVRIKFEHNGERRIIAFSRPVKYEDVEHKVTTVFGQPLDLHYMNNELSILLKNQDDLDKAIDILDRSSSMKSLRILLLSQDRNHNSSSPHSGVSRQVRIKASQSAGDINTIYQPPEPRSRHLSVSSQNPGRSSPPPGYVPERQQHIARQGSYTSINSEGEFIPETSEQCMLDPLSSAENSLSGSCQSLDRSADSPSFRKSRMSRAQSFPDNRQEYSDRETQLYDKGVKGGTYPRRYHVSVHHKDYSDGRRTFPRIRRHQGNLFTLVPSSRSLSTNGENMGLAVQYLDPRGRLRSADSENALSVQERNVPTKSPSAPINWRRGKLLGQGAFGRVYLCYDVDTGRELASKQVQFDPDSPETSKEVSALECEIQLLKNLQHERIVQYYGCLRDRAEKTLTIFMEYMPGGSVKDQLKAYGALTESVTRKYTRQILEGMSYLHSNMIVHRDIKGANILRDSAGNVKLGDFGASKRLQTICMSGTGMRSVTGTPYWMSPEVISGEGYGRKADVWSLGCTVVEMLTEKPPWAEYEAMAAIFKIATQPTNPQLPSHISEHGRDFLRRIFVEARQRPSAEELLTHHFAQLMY
MEKK2wt PB1 HTS – modulators of MEK5 binding to wildtype MEKK2, primary screen, biochemical, multiplex bead flow cytometry, Alexa488-MEK5; 290,000 compounds, 1.1% hits; Mitogen-activated protein kinase kinase kinase 2 (Homo sapiens), Q9Y2U5; binding response (% of control), % at 10 µM; Alexa488-MEK5 binding to MEKK2 WT; actives lie on both sides; in the data active = binding response below about 67% or above about 130%
SKN-1 inh – suppressors of acrylamide-induced Pgst-4::GFP reporter in worms, primary screen, SKN-1 inhibitor project, whole organism, uHTS, GFP/RFP fluorescence ratio, strain VP596 | C. elegans VP596 Pgst-4::GFP/RFP ratio, 24 h | inhibition, % at 21.8 µM | 360,000 compounds, 0.49% hits;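 active = interference check ratio from 0.5 to 1.5 plus GFP to RFP signal ratio inhibition reaching or exceeding a fixed threshold, cut at about 30% in these data, passing the limit was not always enough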
NRP1-CendR mod – modulators of CendR peptide binding to NRP-1, primary screen, biochemical, fluorescence polarization, uHTS | 360,000 compounds, 0.85% hits | inhibition, % at 25 µM | Neuropilin-1 (Homo sapiens), O14786 | FAM-RPARPAR peptide binding to NRP-1;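 active = inhibition or corrected inhibition above about 18%, plus a signal ratio from 0.5 to 1.5, limit read from the data, passing the limit was not always enough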
Numbers without * were called inactive; . = not tested or not shown; [ ] = remark or other dose. Most compounds without a hit are left out; they make up all but 3.2% or so of the library.

SMILES	MEKK2 mut-MEK5	MEKK3 PB1 HTS	MEKK2wt PB1 HTS	SKN-1 inh	NRP1-CendR mod
O=C(CC1C(=O)NCCN1Cc1ccc(F)c(F)c1)NCCn1cccn1 (stereo not drawn)	-2	99	101	7	28*
CS(=O)(=O)N(CC(=O)N1CCN(c2cccc(Cl)c2)CC1)C1CCCCC1	4	106	106	-14	19*
O=C(N/N=C/c1sc(N2CCOCC2)nc1-c1ccccc1)c1ccccc1Cl	7	106	104	4	21
COc1ccc(Oc2c(C=O)c3ccccc3n2C)cc1	2	96	98	2	26*
COC1=CC(=NCl)C=CC1=NCl	.	.	.	18	54*
O=C(CC1C(=O)NCCN1Cc1cccc(Oc2ccccc2)c1)NCCCn1cccn1 (stereo not drawn)	16	102	129	7	23*
CCCC(C(=O)Nc1ccc(C)c(S(=O)(=O)N2CCOCC2)c1)c1ccccc1 (stereo not drawn)	.	.	.	-2	0
CC(=O)Nc1cccc(-c2csc(NCc3ccccc3)n2)c1	5	101	105	-3	26*
COc1ccccc1N=Nc1ccc(O)c2ncccc12	-2	95	97	4	14
COc1cc(C)ccc1OCCCOc1cc(C)ccc1Cl	2	106	105	-7	0
CCCCNc1cc(=O)oc2ccccc12	-1	99	97	30*	-13
Cc1ccc(S(=O)(=O)N2CCCCC2C(=O)O)s1 (stereo not drawn)	-5	100	102	-14	46*
COc1cccc(NS(=O)(=O)c2ccc(C)c(C(=O)N3CCCCC3)c2)c1	-2	101	99	8	20*
Cc1ccc(-n2c(SCC(=O)N3CCCc4ccccc43)nnc2-c2cccnc2)c(C)c1	3	97	91	0	-39
CCOC(=O)C1=CCN(S(=O)(=O)c2ccc(F)cc2)C1c1ccc(F)cc1 (stereo not drawn)	.	.	.	-1	-1
Cc1cc(NC(=O)c2ccccc2O)nc(C)n1	2	104	105	1	3
CCCCCc1c(C)nc(SCC(=O)O)[nH]c1=O	5	106	107	-18	-6
COc1ccc(OCC(O)Cn2c(=N)n(Cc3ccccc3)c3ccccc32)cc1 (stereo not drawn)	5	95	122	26	-5
Cc1ccc(O)c(CNCCNCc2cc(C)ccc2O)c1	.	.	.	-13	25*
CC(=O)c1ccc(S(=O)(=O)Oc2ccc(-c3ccc(C(=O)O)cc3)cc2)cc1	-3	96	97	-1	26*
O=C(/C=C/c1ccco1)N(Cc1ccccc1)C1CCS(=O)(=O)C1 (stereo not drawn)	-8	97	101	8	8
COc1ccc(-n2nc(C(=O)NCC(=O)NC3CCCCCC3)c3ccccc3c2=O)c(OC)c1	5	103	106	9	19*
CN(CCC1CCOCC1)C(=O)c1cc(COc2c(F)cccc2F)on1	-3	95	96	14	-7
CC(C)NC(=O)C1(C)CSCC(=O)N1CCCN1CCOCC1 (stereo not drawn)	.	.	.	35*	5
N#CC1=C(SCC(=O)Nc2nccs2)NC(=O)CC1c1ccccc1 (stereo not drawn)	3	97	105	4	-15
SMILES	MEKK2 mut-MEK5	MEKK3 PB1 HTS	MEKK2wt PB1 HTS	SKN-1 inh	NRP1-CendR mod
NNC(=O)C1CC1c1ccccc1 (stereo not drawn)	7	99	98	3	5
COc1cc(CCC(=O)OCC(=O)Nc2ncc(Cl)cc2Cl)cc(OC)c1OC	14	98	93	-1	-9
CN(CC(=O)NCCc1ccccc1)S(=O)(=O)c1ccc(Br)s1	-6	95	88	37*	11
CN(C)CCCNC(=O)c1cccc(-c2ccc3nncn3c2)c1	.	.	.	0	9
O=C(CCc1ccc(Oc2cc([N+](=O)[O-])cc([N+](=O)[O-])c2)cc1)N1CCCCCC1	-2	97	100	-15	26*
O=C1c2ccccc2C(=O)c2c(/C=C/N3CCCCC3)ccnc21	.	.	.	27	80*
CCOc1ccc(-c2cc(CCCC(=O)NCCc3ccccc3)no2)cc1	0	98	99	10	14
Cn1c(N)c(C(=O)COC(=O)c2cc(S(=O)(=O)NCc3ccccc3)ccc2O)c(=O)n(C)c1=O	.	.	.	-2	-6
O=c1c2ccccc2nnn1-c1ccccc1[N+](=O)[O-]	.	.	.	13	-5
O=c1cc[nH]c2ccc([N+](=O)[O-])cc12	-7	99	98	-1	34*
CC(C)[C@@H](CO)NC(=O)[C@H]1O[C@@H](n2cnc3c(N)ncnc32)[C@H](O)[C@@H]1O	.	.	.	8	10
COc1ccc(C(=O)OCC(=O)NCc2ccc3c(c2)OCO3)cc1S(=O)(=O)N1CCOCC1	.	.	.	4	0
COc1ccc(NC(=O)C2CCN(C(=O)Nc3ccccc3)CC2)cc1S(=O)(=O)N(C)C	.	.	.	-3	23*
O=C(O)C(Oc1ccc2ccccc2c1)c1ccccc1 (stereo not drawn)	.	.	.	40*	11
CC1CCN(C(=O)CSc2nncn2C)CC1	3	101	102	-3	48*
O=C(NCCOc1nc(N2CCCCC2)nc(N2CCCCC2)n1)Nc1ccccc1	5	106	106	6	-1
CCCNC(=O)c1cc(C2CCCCN2C(=O)OCC(C)C)on1 (stereo not drawn)	.	.	.	16	14
CC1Cc2ccccc2N1C(=O)C1CCN(S(=O)(=O)Cc2ccccc2)CC1 (stereo not drawn)	11	105	107	32*	7
Cc1nc(SCC(=O)N2CCOCC2)c2c(=O)n(C)c(=O)n(CC(C)C)c2n1	.	.	.	-10	24*
O=C(O)c1cccnc1Sc1ccccc1Cl	9	97	29*	-8	-21
Cn1c(/C(C#N)=C(\O)c2ccc([N+](=O)[O-])s2)nc2ccccc21	8	108	105	40*	-19
N=c1c2c(ncn1Cc1ccco1)Oc1c(ccc3ccccc13)C2c1ccccc1 (stereo not drawn)	3	104	133	2	-10
COc1ccc(CC(N)c2csc(Nc3nccc(C(F)(F)F)n3)n2)cc1 (stereo not drawn)	.	.	.	16	3
